# Screening results: PubChem BioAssay, several laboratories
# Hits are enriched below; roughly 4.6% of the tested compounds scored in any of these assays.
# Cav3 T inh: Cav3.2 calcium influx blockers – cell-based, Fluo-4 calcium fluorescence, FDSS, MLSMR library, primary screen; hit rate 4% among 100,000; B-score at 10 µM; Voltage-dependent T-type calcium channel subunit alpha-1H (Homo sapiens), O95180; Cav3.2-expressing cells; stronger effect = lower value;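 active = single-dose well whose peak fluorescence ratio is a statistical outlier from its plate by either plate-standardised score or position-corrected B-score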
# sEH inh: soluble epoxide hydrolase inhibitors, primary screen, biochemical, human sEH; Bifunctional epoxide hydrolase 2 (Homo sapiens), P34913; recombinant human sEH enzymatic activity assay; inhibition, % at 2 µM; hit rate 0.34% among 91,000; AID 707, 2007; in the data active = inhibition above about 80%
# IL1B NFkB pot: enhancers of NFkB p65 translocation in HUVEC – imaging, IL-1B stimulus, high-content imaging, primary screen | AID 819, 2007 | hit rate 0.3% among 94,000 | HUVEC IL-1B NFkB p65 nuclear translocation imaging | activation, % at 2 µM;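 active = activation above 40%, about the mean plus 3 SD, also judged a hit on visual image review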;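 note: percent activation is computed from the nuclear over cytoplasmic p65 intensity ratio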
# HUVEC tox IL1B: cytotoxicity in IL-1B stimulated HUVEC, primary screen, cytotoxicity control for IL-1B NFkB translocation project, imaging, Hoechst nuclear count, IL-1B stimulus; HUVEC cell count loss; cell count reduction, % at 2 µM; hit rate 0.41% among 94,000; AID 845, 2007;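 active = cell count reduction more than 3 SD above the screen-wide mean, cut at about 70% in these data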;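 note: normalized per plate to untreated control cells as the no-loss baseline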
# sEH activator: soluble epoxide hydrolase activators, primary screen, biochemical, human sEH. hit rate 0.04% among 91,000. activation, % at 2 µM. Bifunctional epoxide hydrolase 2 (Homo sapiens), P34913. purified human sEH enzymatic activity, activator screen; in the data active = activation above about 37%
# NFkB transloc inh: inhibitors of IL-1B driven NFkB p65 nuclear import, primary screen, imaging, HUVEC, IL-1B stimulus, high-content imaging; HUVEC IL-1B NFkB p65 nuclear translocation imaging; inhibition, % at 2 µM; hit rate 0.43% among 94,000; AID 796, 2007;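 active = inhibition above about 30% together with a positive call from visual inspection of the well image, limit read from the data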;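 note: nuclear over cytoplasmic p65 intensity ratio measured by imaging; 0% = IL-1B stimulated DMSO wells and 100% = unstimulated DMSO wells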
# * = called active by the depositor; x = not tested or not shown.
SMILES,Cav3 T inh,sEH inh,IL1B NFkB pot,HUVEC tox IL1B,sEH activator,NFkB transloc inh
CNS(=O)(=O)c1cccc(C(=O)Nc2cccc(Cl)c2)c1,-0.58,15,-1,-8,-14,1
CCc1ccc(-c2nc(CN3CCC(C(=O)NCc4ccccc4OC)CC3)c(C)o2)cc1,-8.6*,27,-4,-2,-26,4
CCOc1ccc(C(=O)N2CCN(c3cccc(C)c3C)CC2)cc1,-3.7,-16,1,32,14,-1
CCCCn1cc(SCC(=O)O)c2ccccc21,0.34,-11,18,-16,11,-18
O=C(NO)c1ccc(C(=O)N(C2CCCCC2)C2CCCCC2)cc1,-0.52,6,44*,1,-6,-44
O=C1C2C(c3ccccc3)C=CC(c3ccccc3)C2C(=O)N1CCCO (centres undefined),-1.4,7,11,-13,-6,-11
O=C(CC1C(=O)NCCN1C(=O)c1ccc(F)cc1)OCc1ccccc1 (centres undefined),0.12,-13,13,92*,11,-13
Cc1cccc(NC(=S)NNC(=O)c2csc3c2CCCC3)c1,-3.5*,16,-8,-20,-15,8
CCN(CC)S(=O)(=O)c1ccc(S(=O)(=O)Nc2ccc3c(c2)oc2ccccc23)cc1,-0.83,4,-5,7,-3,5
Cc1ccc(S(=O)(=O)Nc2nncs2)cc1,0.9,-12,55*,-30,10,-55
CN(C)/C=C1\C(=O)Nc2ccccc21,0.038,8,5,9,-8,0
Cc1ncsc1CCSc1nc2ccccc2c(=O)n1C,-1.7,4,-27,80*,-1,28
Cc1cc(C)cc(-n2nnc(C(=O)NCc3ccc4c(c3)OCO4)c2N)c1,-5.4*,2,-5,-30,-3,5
Cc1cccc(C)c1NC(=O)C(c1ccc(Cl)cc1Cl)N1CCCCC1 (centres undefined),-5*,10,2,-21,-9,-2
Cc1c(NS(=O)(=O)c2cccc(C(=O)NCc3ccncc3)c2)c(=O)n(-c2ccccc2)n1C,-0.27,-19,42*,8,23,-42
COc1ccc(CCNC(=O)c2cc(C(C)C)on2)cc1OC,-1.2,x,x,x,x,x
CC1=C(OC(=O)c2ccccc2)C(C)(C)C(c2ccccc2)OC1=O (centres undefined),0.42,-15,-6,-4,18,6
Cc1cccc(NC(=O)CN2C(=O)COc3ccc(Cl)cc32)c1C,-5.3*,17,-6,3,-18,6
O=S(=O)(NC1CC2CCC1C2)c1ccc(Br)s1 (centres undefined),-4.9*,-6,3,-3,9,-3
CCCC(c1nnnn1Cc1ccco1)N1CCN(c2cc(Cl)ccc2C)CC1 (centres undefined),-6.9*,7,-2,-13,-5,2
CCCn1c(N2CCN(CC(=O)c3c(C)n(C)c4ccccc34)CC2)nc2c1c(=O)[nH]c(=O)n2C,3.1*,3,18,1,-3,-18
CCOC(=O)c1ccccc1NC1c2ccccc2C(=O)N1C1CCN(C(=O)OCC)CC1 (centres undefined),-5.8*,-4,7,-6,4,-7
CCC(C)CCCCCCCCCCC(=O)O (centres undefined),-0.0047,x,x,x,x,x
Cn1cccc1Cc1nnc(SCC(=O)Nc2ccc(Cl)cc2)n1-c1ccc(F)cc1,-9.8*,x,x,x,x,x
COc1ccc(/C(O)=C/C(=O)C(=O)Nc2c(C)n(C)n(-c3ccccc3)c2=O)cc1,-0.079,0,4,-47,0,-4
Cn1c(C(=O)N2CCN(Cc3ccc4c(c3)OCO4)CC2)cc2sccc21,-4.6,0,-7,-9,-1,7
